Drawing on PubChem BioAssay (EPA / NIEHS), this text covers AC50 and outcome for 3 compounds.

Holding throughout (details): mRNA level, 48 h; actives raise or lower the signal
Read-out in assay [1]: Glutamate-cysteine ligase catalytic (GCLC), GCLC (gene 2729)
Description: LTEA_HepaRG_GCLC: Life Technologies and Expression Analysis (LTEA) Assay for Glutamate-cysteine ligase catalytic (GCLC) using HepaRG (AID 2283498). Put shortly:
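Oxidative-stress marker GCLC is measured as mRNA change in human HepaRG liver cells after 48 h chemical treatment in 0.5% DMSO, eight concentrations from 100 uM. Activity is fitted bidirectionally against vehicle.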

Read-out in assay [2]: growth arrest and DNA damage 45 (GADD45G), GADD45G (gene 10912)
Description: LTEA_HepaRG_GADD45G: Life Technologies and Expression Analysis (LTEA) Assay for growth arrest and DNA damage 45 (GADD45G) using HepaRG (AID 2283499). The method, boiled down:
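Gain or loss of GADD45G mRNA, quantified by TaqMan qRT-PCR against three housekeeping genes, is fitted in both directions relative to 0.5% DMSO. Human HepaRG cultures receive test chemical for 48 h at up to 100 uM.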

Read-out in assay [3]: Glutamate-cysteine ligase regulatory (GCLM), GCLM (gene 2730)
The assay can be described thus: LTEA_HepaRG_GCLM: Life Technologies and Expression Analysis (LTEA) Assay for Glutamate-cysteine ligase regulatory (GCLM) using HepaRG (AID 2283500). The method, boiled down: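 HepaRG, 48 h dosing, 100 uM top, half-log x8, 0.5% DMSO vehicle. Readout: GCLM mRNA by TaqMan qRT-PCR, housekeeping-normalized (ACTB/GAPDH/POLR2A). Curves fit bidirectionally vs DMSO baseline.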

Read-out in assay [4]: Glutathione S-transferase M3 (GSTM3), GSTM3 (gene 2947)
The assay can be described thus: LTEA_HepaRG_GSTM3: Life Technologies and Expression Analysis (LTEA) Assay for Glutathione S-transferase M3 (GSTM3) using HepaRG (AID 2283501). Put shortly:
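HepaRG, plated 48 h, then serum-free induction medium; test chemical 48 h, duplicate; 100 uM top, half-log x8, 0.5% DMSO. Read-out: GSTM3 mRNA (TaqMan qRT-PCR, Fluidigm array). Bidirectional fit vs DMSO.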

Read-out in assay [5]: Heat shock 70 kDa protein 1 (HSPA1A), gene 3303
The assay can be described thus: LTEA_HepaRG_HSPA1A: Life Technologies and Expression Analysis (LTEA) Assay for Heat shock 70 kDa protein 1 (HSPA1A) using HepaRG (AID 2283502). The method, boiled down:
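HepaRG, 48 h exposure, 8-pt half-log CRC from 100 uM in 0.5% DMSO, duplicates. Readout: TaqMan qRT-PCR of HSPA1A mRNA, housekeeping-normalized (ACTB/GAPDH/POLR2A). Bidirectional fit vs 0.5% DMSO baseline.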

Read-out in assay [6]: Hypoxia-inducible factor 1-alpha (Homo sapiens) (UniProt Q16665)
Description: LTEA_HepaRG_HIF1A: Life Technologies and Expression Analysis (LTEA) Assay for Hypoxia-inducible factor 1 (HIF1A) Trancription factor using HepaRG (AID 2283503). The method, boiled down: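 Gain- or loss-of-signal HIF1A mRNA changes are fitted against a DMSO baseline. HepaRG cultures receive eight concentrations, highest 100 uM, for 48 h in serum-free induction medium with 0.5% DMSO.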

Read-out in assay [7]: 3-Hydroxy-3-Methylglutaryl-CoA Synthase 2 (HMGCS2), HMGCS2 (gene 3158)
Description: LTEA_HepaRG_HMGCS2: Life Technologies and Expression Analysis (LTEA) Assay for 3-Hydroxy-3-Methylglutaryl-CoA Synthase 2 (HMGCS2) using HepaRG (AID 2283504). Put shortly:
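HepaRG, plated 48 h then switched to serum-free induction media; cmpd 8-pt, max 100 uM, 1/2-log, 0.5% DMSO, n=2, 48 h. HMGCS2 mRNA by Fluidigm TaqMan qRT-PCR, ACTB/GAPDH/POLR2A norm; bidirectional fit vs DMSO.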

Read-out in another assay: HGF (gene 3082)
Description: LTEA_HepaRG_HGF: Life Technologies and Expression Analysis (LTEA) Assay for Hepatocyte Growth Facto (HGF) using HepaRG (AID 2283505). The method, boiled down:
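Read-out is HGF transcript level by qRT-PCR, normalized to three housekeeping genes, fitted bidirectionally against 0.5% DMSO vehicle. Human HepaRG cells received test chemicals for 48 h at up to 100 uM.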

Read-out in assay [8]: Insulin Like Growth Factor 1 (IGF1), IGF1 (gene 3479)
The assay can be described thus: LTEA_HepaRG_IGF1: Life Technologies and Expression Analysis (LTEA) Assay for Insulin Like Growth Factor 1 (IGF1) using HepaRG (AID 2283506). The method, boiled down:
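qRT-PCR readout of IGF1 mRNA, normalized to three housekeeping genes, after 48 h chemical exposure of HepaRG cells. Concentrations: 8-point half-log series, top 100 uM, 0.5% DMSO vehicle. Gain or loss fitted against DMSO baseline.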

Read-out in assay [9]: Intercellular Adhesion Molecule 1 (ICAM1), ICAM1 (gene 3383)
Description: LTEA_HepaRG_ICAM1: Life Technologies and Expression Analysis (LTEA) Assay for Intercellular Adhesion Molecule 1 (ICAM1) using HepaRG (AID 2283507). Put shortly: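 Readout is qRT-PCR mRNA level, normalized to three housekeeping genes and fitted bidirectionally against 0.5% DMSO vehicle. Human HepaRG cultures received compound for 48 h, top concentration 100 uM with half-log dilutions.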

Read-out in assay [10]: Interleukin 6 (IL6), IL6 (gene 3569)
Description: LTEA_HepaRG_IL6: Life Technologies and Expression Analysis (LTEA) Assay for Interleukin 6 (IL6) using HepaRG (AID 2283509). Put shortly:
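Changes in IL6 mRNA, up or down relative to 0.5% DMSO controls, were derived from concentration-response curves in human HepaRG cells treated for 48 h at up to 100 uM, with ACTB, GAPDH and POLR2A as normalizers.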

Read-out in assay [11]: Interleukin 6 Receptor (IL6R), IL6R (gene 3570)
Description: LTEA_HepaRG_IL6R: Life Technologies and Expression Analysis (LTEA) Assay for Interleukin 6 Receptor (IL6R) using HepaRG (AID 2283510).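 On AC50: differentiated human HepaRG liver cells in serum-free induction medium.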 Put shortly:
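HepaRG, 48 h exposure, 8-pt half-log series, top 100 uM, 0.5% DMSO vehicle, duplicates. Read-out: TaqMan qRT-PCR of IL6R transcript, housekeeping-gene normalized. Gain or loss fitted relative to DMSO baseline.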

Read-out in assay [12]: Potassium channel subfamily K member 1 (KCNK1), KCNK1 (gene 3775)
The assay can be described thus: LTEA_HepaRG_KCNK1: Life Technologies and Expression Analysis (LTEA) Assay for Potassium channel subfamily K member 1 (KCNK1) using HepaRG (AID 2283511). Put shortly:
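Human HepaRG cultures receive test chemicals for 48 h in 0.5% DMSO, top concentration 100 uM with half-log dilutions. Induction or suppression of KCNK1 mRNA relative to DMSO is derived by bidirectional fitting of qRT-PCR data.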

Read-out in assay [13]: Keratin 19 (KRT19), KRT19 (gene 3880)
Description: LTEA_HepaRG_KRT19: Life Technologies and Expression Analysis (LTEA) Assay for Keratin 19 (KRT19) using HepaRG (AID 2283512). The method, boiled down: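 KRT19 transcript levels, measured by Fluidigm qRT-PCR against three housekeeping genes, are fitted for gain or loss of signal relative to DMSO. Human HepaRG cells receive test chemicals (top 100 uM, half-log steps, 0.5% DMSO) for 48 hours.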

Read-out in assay [14]: JUN Transcription Factor, JUN (gene 3725)
Description: LTEA_HepaRG_JUN: Life Technologies and Expression Analysis (LTEA) Assay for JUN Transcription Factor using HepaRG (AID 2283513). The method, boiled down:
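HepaRG, 48 h exposure, 8-pt half-log series top 100 uM, 0.5% DMSO, duplicate. JUN mRNA by qRT-PCR (Fluidigm), housekeeping-normalized (ACTB/GAPDH/POLR2A); bidirectional curve fit vs DMSO baseline.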

Read-out in assay [15]: Lipase C (LIPC), LIPC (gene 3990)
The assay can be described thus: LTEA_HepaRG_LIPC: Life Technologies and Expression Analysis (LTEA) Assay for Lipase C (LIPC) using HepaRG (AID 2283514). The method, boiled down: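 In this multiplexed gene-expression screen, human HepaRG cultures received test chemicals for 48 h across eight concentrations with 100 uM highest, in duplicate. Values reflect LIPC mRNA induction or suppression versus DMSO vehicle, from normalized qRT-PCR.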

Read-out in assay [16]: Lipoprotein lipase (LPL), LPL (gene 4023)
Description: LTEA_HepaRG_LPL: Life Technologies and Expression Analysis (LTEA) Assay for Lipoprotein lipase (LPL) using HepaRG (AID 2283515). The method, boiled down:
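Concentration-response testing used half-log steps from 100 uM in 0.5% DMSO on human HepaRG cells, 48 h, duplicate wells. Phenobarbital 1 mM served as induction control; LPL mRNA was normalized to ACTB, GAPDH, POLR2A.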

Read-out in assay [17]: matrix metalloproteinase-10 (MMP10), MMP10 (gene 4319)
The assay can be described thus: LTEA_HepaRG_MMP10: Life Technologies and Expression Analysis (LTEA) Assay for matrix metalloproteinase-10 (MMP10) using HepaRG (AID 2283517). The method, boiled down:
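In differentiated HepaRG cultures kept in 0.5% DMSO, test chemicals act for 48 h over an eight-point range with a top dose of 100 uM. Expression is then quantified by TaqMan RT-PCR against ACTB, GAPDH and POLR2A.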

Read-out in assay [18]: Insulin-like growth factor-binding protein 1 (IGFBP1), IGFBP1 (gene 3484)
The assay can be described thus: LTEA_HepaRG_IGFBP1: Life Technologies and Expression Analysis (LTEA) Assay for Insulin-like growth factor-binding protein 1 (IGFBP1) using HepaRG (AID 2283508). Put shortly:
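Thawed HepaRG cells are plated for 48 h, switched to serum-free induction medium, then dosed in duplicate for another 48 h (100 uM top, half-log steps). Lysates in RLT go to qRT-PCR, and gain or loss of signal is fitted relative to vehicle.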

Active and inactive are the calls of the source. How the source made its calls: active means hit-call score of the fitted dose curve at least 0.9, where 1 is the maximum; inactive means score below 0.9.

As a reminder, the AC50 is the concentration at which the activity in the assay is half-maximal.

Chain of Hypoxia-inducible factor 1-alpha (Homo sapiens) (Q16665 whole entry, looked up): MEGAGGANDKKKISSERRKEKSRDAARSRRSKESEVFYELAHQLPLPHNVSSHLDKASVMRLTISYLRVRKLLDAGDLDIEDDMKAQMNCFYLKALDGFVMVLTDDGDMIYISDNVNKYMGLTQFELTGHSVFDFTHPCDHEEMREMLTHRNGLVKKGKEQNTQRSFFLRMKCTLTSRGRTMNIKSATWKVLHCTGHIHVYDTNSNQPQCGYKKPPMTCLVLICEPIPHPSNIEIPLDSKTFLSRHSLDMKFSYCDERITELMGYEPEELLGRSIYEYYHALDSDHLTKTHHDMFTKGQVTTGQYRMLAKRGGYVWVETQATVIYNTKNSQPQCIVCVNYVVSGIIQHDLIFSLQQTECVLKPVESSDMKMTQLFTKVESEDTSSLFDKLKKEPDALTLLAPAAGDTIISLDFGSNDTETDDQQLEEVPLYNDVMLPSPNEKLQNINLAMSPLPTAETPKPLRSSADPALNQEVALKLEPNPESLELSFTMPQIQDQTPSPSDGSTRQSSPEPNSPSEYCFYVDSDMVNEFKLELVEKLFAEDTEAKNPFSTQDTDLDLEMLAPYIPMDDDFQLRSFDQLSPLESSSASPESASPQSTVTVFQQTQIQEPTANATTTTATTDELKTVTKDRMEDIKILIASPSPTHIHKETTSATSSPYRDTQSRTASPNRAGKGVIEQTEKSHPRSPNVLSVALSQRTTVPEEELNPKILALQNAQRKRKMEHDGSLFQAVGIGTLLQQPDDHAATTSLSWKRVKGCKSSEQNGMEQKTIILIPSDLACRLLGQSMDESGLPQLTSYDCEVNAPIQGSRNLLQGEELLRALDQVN

Turning to `N#Cc1cc(Br)c(O)c(Br)c1`, the half-maximal activity concentration (AC50) was 10.3 µM (active) in [1]; 71.4 µM (active) in assay [2]; 1.34 µM (active) in [3]; 10.7 µM (active) in assay [4]; 10.6 µM (active) in [5]; 40 µM (active) in assay [6]. For the same compound, the AC50 in assay [7] is 33.3 µM (active); with HGF (gene 3082) it was 23.9 µM (active); in [8], 17.4 µM (active); in assay [9], 69.9 µM (active); in assay [10] it was 34.5 µM (active); in [11] it was 19.4 µM (active). Further, the results for the AC50 in assay [13], in [14] and in [15] were 25.6 µM (active), 24.2 µM (active) and 23.5 µM (active), respectively. In addition, the call in assay [12], in [16] and in assay [17] was inactive.

With `CCc1nn(C)c(C(=O)NCc2ccc(C(C)(C)C)cc2)c1Cl`, the AC50 was 50 µM (active) in [1]; 0.6 µM (active) in [2]; 12.2 µM (active) in [3]; 4.76 µM (active) in assay [4]; 9.92 µM (active) in assay [5]; 8.88 µM (active) in assay [7]. Also, the AC50 with HGF (gene 3082) was 78.6 µM (active); in [8], 0.782 µM (active); in [9] it was 2.34 µM (active); in [10], 1.37 µM (active); in [12], 9.92 µM (active); in assay [13], 0.616 µM (active). Besides, the AC50 is 0.58 µM (active) in [15], 2.22 µM (active) in assay [16] and 26.5 µM (active) in [17]. In addition, the result in assay [6], in assay [11] and in assay [14] was inactive.

Turning to `CON(C)C(=O)Nc1ccc(Cl)c(Cl)c1`, the AC50 in assay [1] is 80 µM (active); in assay [3] it was 73.2 µM (active); in [7] it was 63.4 µM (active); in [8], 50 µM (active); in [18], 50 µM (active); in assay [13], 48.5 µM (active). The values for the concentration at half-maximal activity (AC50) in assay [15] and in [16] were 31.6 µM (active) and 12.5 µM (active), respectively. Also, the compound was classed as inactive (in [2]; in assay [4]; in assay [5]; in [6]; with HGF (gene 3082); in [9]). For the same compound, the outcome in assay [10], in [11], in [12], in assay [14] and in assay [17] was inactive.
